KB-3-1 cytotox: KB-3-1 parental cell cytotoxicity; AID 1347075; KB-3-1 viability, CellTiter-Glo ATP luminescence, 72 h; actives 1.4% (n = 400,000); Potency, µM (series often up to 46.1 µM), usual class: cytotoxic; also: nearly all actives have a fitted effect of over 60% in size
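Cytotoxicity in the drug-sensitive parental line KB-3-1 was scored as loss of CellTiter-Glo luminescence following 72 h incubation with compound. Values come from curve fitting of normalized concentration-response data.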
HT1080-NT tox: kills 2HG-producing HT-1080-NT fibrosarcoma cells; HT-1080-NT fibrosarcoma viability, CellTiter-Glo ATP luminescence, 48 h; Potency, µM (titrated, usually from 46.1 µM), for inactives: top-dose activity, negative = less viability, most hits filed as cytotoxic; actives 1.6% (n = 360,000); AID 686970;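 also: NT is the 2HG producing partner of a matched IDH1 knockdown line; 0% = DMSO-treated cells and -100% = media-only wells without cells; nearly all actives have a fitted effect of over 55% in size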
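Luminescent CellTiter-Glo readout after 48 hours of compound exposure at 37 degrees C defined viability of HT-1080-NT cells. Activity was normalized to DMSO wells and cell-free media wells; concentration-response curves were fitted and assigned curve classes.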
HT1080 IDH1KD tx: kills HT-1080 cells with IDH1 knockdown | HT-1080 IDH1 knockdown viability, ATP luminescence, 48 h | Potency, µM (doses to about 46.1 µM), for inactives: at the top dose activity, negative = toxicity, most hits filed as cytotoxic | actives 2% (n = 360,000);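 also: 0% = DMSO wells and -100% = cell-free medium wells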
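Cytotoxicity counter-line: IDH1KD HT-1080, 48 h, CellTiter-Glo. Curves classed by r2, magnitude and activity.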
KB-V1 MDR tox: KB-V1 MDR subline cytotoxicity | Potency, µM (titrated, usually from 46.1 µM), most hits filed as cytotoxic | actives 3.4% (n = 400,000) | AID 1347076 | KB-V1 MDR cells viability, CellTiter-Glo, 72 h; also: nearly all actives have a fitted effect of over 60% in size
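Cytotoxicity toward P-gp-expressing KB-V1 cells was determined as loss of CellTiter-Glo luminescence after 72 h at 37 degrees C. Compounds were tested in quantitative HTS format across a concentration range, with curves fitted to normalized data.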
The depositor's hits bear a star. A selection: hits, their analogues and other compounds. The true share with any hit is near 5.7%. Calls follow the shape of the dose curve; as a rule, active = well fitted curve in the direction sought with a large enough effect; inconclusive = small, poorly fitted or top-dose-only effect, or another doubt; inactive = no such curve, though single readings can be large; an effect the other way counts as inactive or inconclusive. Unless noted, % is scaled to controls: 0 for no effect and ±100 for the full control effect; potency is read from the fitted curve at half-maximal effect.

What do the screens show for `Cc1ccc(NC(=O)c2ccc(NC(=O)N3CCSc4ncccc43)cc2)cc1Cl`?
KB-3-1 cytotox: inconclusive; KB-V1 MDR tox: inactive

How did Cc1c(Cc2ccccc2)sc(/N=C/c2ccc3ccccc3c2)c1C(N)=O do in these assays?
KB-3-1 cytotox: inconclusive; HT1080-NT tox: 2.91µM*; HT1080 IDH1KD tx: 2.91µM*; KB-V1 MDR tox: 0.92µM*

What do the screens show for `Cc1[nH]c2ccccc2c1/C=C/c1ccnc2ccccc12`?
KB-3-1 cytotox: 8.2µM*; KB-V1 MDR tox: 7.31µM*

How did Cc1ccc(C(=O)Nc2ccc(S(=O)(=O)N3CCc4ccccc43)cc2)o1 do in these assays?
KB-3-1 cytotox: inactive; HT1080-NT tox: -0.5%; HT1080 IDH1KD tx: -29.1%; KB-V1 MDR tox: inconclusive

How did CCNC(=O)CSc1nc2ccccc2c(=O)n1-c1cc(OC)ccc1OC do in these assays?
KB-3-1 cytotox: inactive; HT1080-NT tox: -4.0%; HT1080 IDH1KD tx: -6.7%; KB-V1 MDR tox: 18.4µM*

What do the screens show for `CCC(=O)N1CCc2cc(S(=O)(=O)NCCC(=O)Nc3cc(C)ccc3OC)ccc21`?
KB-3-1 cytotox: inactive; KB-V1 MDR tox: inactive

How did CCOc1ccc(NS(=O)(=O)CC23CCC(CC2=O)C3(C)C)cc1 (stereo unspecified) do in these assays?
KB-3-1 cytotox: inactive; HT1080-NT tox: 2.0%; HT1080 IDH1KD tx: 0.1%; KB-V1 MDR tox: 18.4µM*

How did Cc1ccc(-c2nn3c(=O)cc(CN4CCN(C(=O)c5ccc(C(C)(C)C)cc5)CC4)nc3s2)cc1 do in these assays?
KB-3-1 cytotox: inactive; KB-V1 MDR tox: inactive

Results for Cc1ccc(S(=O)Cc2ccc(C(=O)NC3CCCCCC3)o2)cc1 (stereo unspecified) ?
KB-3-1 cytotox: inactive; KB-V1 MDR tox: inactive

Results for O=S(=O)(c1ccccc1C(F)(F)F)N1CCN(c2nc(-c3ccccc3)nc3ccccc23)CC1 ?
KB-3-1 cytotox: inconclusive; KB-V1 MDR tox: inactive

Results for O=C(O)CCSc1nc2ccccc2n1-c1ccccc1 ?
KB-3-1 cytotox: inactive; HT1080-NT tox: inconclusive; HT1080 IDH1KD tx: inconclusive; KB-V1 MDR tox: inactive

How did Cc1cccc(Nc2nc(N)nc(CN3CCN(Cc4ccc5c(c4)OCO5)CC3)n2)c1 do in these assays?
KB-3-1 cytotox: inactive; HT1080-NT tox: -20.3%; HT1080 IDH1KD tx: -18.2%; KB-V1 MDR tox: 14.6µM*

What do the screens show for `CCCCCn1c(CCNC(=O)c2cccc(C)c2)nc2ccccc21`?
KB-3-1 cytotox: inactive; KB-V1 MDR tox: inconclusive

How did COc1ccc(/C=C/C(=O)c2cc(F)ccc2OC(=O)c2ccccc2)cc1OC do in these assays?
KB-3-1 cytotox: inconclusive; HT1080-NT tox: inconclusive; HT1080 IDH1KD tx: 1.64µM*; KB-V1 MDR tox: inconclusive

Results for CCN(Cc1ccccc1)C(=O)CCc1c(C)nc2c(c(C)nn2-c2ccc(C)c(C)c2)c1C ?
KB-3-1 cytotox: inactive; KB-V1 MDR tox: inactive

How did CCc1cccc(Nc2c3c(nc4ncnn24)CCC3)c1 do in these assays?
KB-3-1 cytotox: inactive; HT1080-NT tox: 11.3%; HT1080 IDH1KD tx: -0.6%; KB-V1 MDR tox: 18.4µM*

How did CCOc1cc(/C=N/NC(=O)c2cccc([N+](=O)[O-])c2)ccc1OS(=O)(=O)c1ccccc1 do in these assays?
KB-3-1 cytotox: inconclusive; HT1080-NT tox: inconclusive; HT1080 IDH1KD tx: inconclusive; KB-V1 MDR tox: 13µM*

How did Cc1noc(C)c1COc1cccc(C(=O)NCc2ccccc2Cl)c1 do in these assays?
KB-3-1 cytotox: inactive; HT1080-NT tox: -0.4%; HT1080 IDH1KD tx: -28.5%; KB-V1 MDR tox: inactive

How did CCCCn1c(=S)[nH]c2cc(S(=O)(=O)N3CCOCC3)ccc21 do in these assays?
KB-3-1 cytotox: inactive; HT1080-NT tox: -4.9%; HT1080 IDH1KD tx: 1.5%; KB-V1 MDR tox: inactive

How did CC(C)Cc1nc2sc3c(=O)[nH]cnc3c2c2c1CCC2 do in these assays?
KB-3-1 cytotox: inactive; HT1080-NT tox: -5.4%; HT1080 IDH1KD tx: -5.6%; KB-V1 MDR tox: 16.4µM*

What do the screens show for `CC(=O)NC(Cc1ccc(Cl)cc1)C(=O)NCC(N)C(=O)c1ccccc1` (stereo unspecified)?
HT1080-NT tox: 8.8%; HT1080 IDH1KD tx: 9.8%

Results for CCC(c1nnnn1-c1ccc2c(c1)OCCO2)N1CCN(c2ccc(F)cc2)CC1 (stereo unspecified) ?
KB-3-1 cytotox: inconclusive; HT1080-NT tox: -12.4%; HT1080 IDH1KD tx: inconclusive; KB-V1 MDR tox: 10.3µM*

Results for O=C(NCc1ccccc1)C(c1ccc(F)cc1)N(Cc1cccs1)C(=O)c1cnccn1 (stereo unspecified) ?
KB-3-1 cytotox: inactive; HT1080-NT tox: -15.3%; HT1080 IDH1KD tx: 1.8%; KB-V1 MDR tox: inactive

How did COc1ccc2c(c1)c(=O)c(C(=O)c1ccc(F)cc1)cn2CC(=O)Nc1ccc2c(c1)OCO2 do in these assays?
KB-3-1 cytotox: inactive; KB-V1 MDR tox: inactive

What do the screens show for `CCN1CCCC1CNC(=O)c1cc2c(-c3ccc(Cl)cc3)nn(C)c2s1` (stereo unspecified)?
KB-3-1 cytotox: inconclusive; HT1080-NT tox: 25.9µM*; HT1080 IDH1KD tx: 20.6µM*; KB-V1 MDR tox: inconclusive

What do the screens show for `O=C(CN1C(=O)NC2(CCCC2)C1=O)OCc1ccc(Br)cc1`?
KB-3-1 cytotox: inactive; HT1080-NT tox: -8.4%; HT1080 IDH1KD tx: -3.7%; KB-V1 MDR tox: inactive

Results for CCc1ccc(/C=N\NC(=O)c2ccc(Br)o2)s1 ?
KB-3-1 cytotox: inactive; HT1080-NT tox: -0.6%; HT1080 IDH1KD tx: -15.7%; KB-V1 MDR tox: 18.4µM*

What do the screens show for `CCc1ccc(-c2nc(CN3CCC(C(=O)NCCN(CC)c4ccccc4)CC3)c(C)o2)cc1`?
KB-3-1 cytotox: inactive; HT1080-NT tox: 3.3%; HT1080 IDH1KD tx: 6.4%; KB-V1 MDR tox: 4.61µM*

What do the screens show for `CC(C)CCNC(=O)CN1C(=O)CSc2ccc(S(=O)(=O)N3CCCCC3)cc21`?
KB-3-1 cytotox: inactive; KB-V1 MDR tox: inactive

What do the screens show for `CCOc1ccc(Nc2nc(Cc3nnc(SCC(=O)c4ccc(C)c(C)c4)o3)cs2)cc1`?
KB-3-1 cytotox: inactive; HT1080-NT tox: inconclusive; HT1080 IDH1KD tx: inconclusive; KB-V1 MDR tox: 13µM*

What do the screens show for `CCOC(=O)C1CCN(C(c2cccnc2)c2c(NC(=O)c3ccco3)sc(C)c2C)CC1` (stereo unspecified)?
KB-3-1 cytotox: 3.26µM*; HT1080-NT tox: -18.8%; HT1080 IDH1KD tx: inconclusive; KB-V1 MDR tox: 2.91µM*

How did Cc1nn(-c2ccccc2)c2c1N(CC(=O)N1CCN(c3cccc(Cl)c3)CC1)C(=O)CS2 do in these assays?
KB-3-1 cytotox: inactive; KB-V1 MDR tox: inactive

What do the screens show for `CCCCCCCN(C(=O)CCl)c1cccc(C)c1`?
KB-3-1 cytotox: inactive; HT1080-NT tox: -17.5%; HT1080 IDH1KD tx: inconclusive; KB-V1 MDR tox: inactive

Results for Cc1ccc(OCCn2c(CNc3cccc(C)c3)nc3ccccc32)cc1 ?
KB-3-1 cytotox: inactive; KB-V1 MDR tox: inactive

Screening results from PubChem.
